TGFb inhibitor: blocks TGF-b signaling | HepG2 CAGA-GFP TGF-b/SMAD3 reporter, GFP fluorescence, 18 h; TGF-beta stimulated, 500 pg/mL final | Potency, µM (series often up to 46.1 µM), for inactives: top-dose activity, negative = inhibition, actives largely listed as inhibitors | 410,000 compounds, 1.2% hits | AID 588855; further: on the % scale 0 is the no-effect control and ±100 the full control effect; nearly all actives have a fitted effect of over 65% in size
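Cell-based qHTS in HEPG2 carrying a CAGA-GFP Smad reporter; compounds added before 500 pg/mL final TGF-beta, 18 h incubation at 37 degrees C, GFP fluorescence quantified per cell by imaging cytometry.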
DT40 TDP1 CPT: DT40-hTDP1 cell growth loss with CPT | chicken DT40 Tdp1-/-;hTDP1 cells + 20 nM CPT, ATP luminescence, 48 h | Potency, µM (series often up to 46.2 µM), for inactives: at the highest dose activity change, negative = growth inhibition, hits mostly inhibitors | 420,000 compounds, 12% hits | AID 686979; further: on the % scale 0 is the no-effect control and ±100 the full control effect; nearly all actives have a fitted effect of over 55% in size
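Chicken DT40 Tdp1-/- cells stably complemented with human TDP1 were seeded at 400 cells/well in medium containing 20 nM camptothecin, exposed to pin-transferred compounds, and grown at 37 °C for at least 48 hr. Viability was read as ATP luminescence.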
HT1080 IDH1KD tx: HT-1080 IDH1 knockdown cell toxicity (counter line) | HT-1080 IDH1 knockdown viability, ATP luminescence, 48 h | Potency, µM (titrated, usually from 46.1 µM), for inactives: at the top dose activity, negative = toxicity, most hits filed as cytotoxic | 360,000 compounds, 2% hits;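 further: 0% = DMSO wells and -100% = cell-free medium wells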
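HT-1080-IDH1KD cells (IDH1 knocked down), 750/well in RPMI with 5% FBS, treated with compound 48 h at 37 degrees C. Viability by CellTiter-Glo luminescence, normalised to DMSO and no-cell wells; concentration-response curves classed.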
HT1080-NT tox: kills 2HG-producing HT-1080-NT fibrosarcoma cells | HT-1080-NT fibrosarcoma viability, CellTiter-Glo ATP luminescence, 48 h | Potency, µM (doses to about 46.1 µM), for the others: at the highest dose activity, negative = less viability, hits mostly cytotoxic | 360,000 compounds, 1.6% hits | AID 686970;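 further: NT is the 2HG producing partner of a matched IDH1 knockdown line; 0% = DMSO-treated cells and -100% = media-only wells without cells; nearly all actives have a fitted effect of over 55% in size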
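Viability of the 2HG-overproducing fibrosarcoma line after 48 hours of compound exposure at 37 degrees C was determined by luminescence with CellTiter-Glo, and concentration-effect curves were then fitted and categorized.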
HepG2 viability: HepG2 cytotoxicity, counter-screen for TGF-b inhibitors. HepG2 CAGA-GFP viability, ATP luminescence, 18 h. 410,000 compounds, 0.76% hits. AID 588856. Potency, µM (top dose mostly 46.1 µM), inactives show at the top dose activity change, negative = cytotoxicity, actives largely listed as cytotoxic
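CellTiter-Glo luminescence gave cytotoxicity after 18 hours at 37 degrees C. The cells were HepG2 CAGA-GFP in 1% FBS DMEM, stimulated with 500 pg/mL TGF-beta after compound addition. %Activity was normalised to no-cell wells (complete cell-killing) and DMSO (no toxicity), and curves were fitted and classified.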
TDP1 cell noCPT: qHTS for Inhibitors of human tyrosyl-DNA phosphodiesterase 1 (TDP1): qHTS in cells in absence of CPT | DT40 Tdp1-/- hTDP1 cells, no CPT, ATP luminescence, 48 h | Potency, µM (titrated, usually from 46.2 µM), for the others: at the top dose activity change, negative = growth inhibition, most hits filed as inhibitors | 420,000 compounds, 15% hits; further: on the % scale 0 is the no-effect control and ±100 the full control effect; nearly all actives have a fitted effect of over 55% in size
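Chicken DT40 Tdp1-/- cells complemented with human TDP1, screened without camptothecin (DMSO vehicle only), 400 cells/well. Compounds pin-transferred, cells incubated at 37 °C for at least 48 hr. Growth read as ATP-dependent luminescence (CellTiter-Glo, 30 min at RT).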
Starred values were filed as active, the others as inactive. Most compounds without a hit are left out; they make up all but 17% or so of the library. The call rests on the fitted dose curve; in most records, active means well fitted curve in the direction sought with a large enough effect; inconclusive means small, poorly fitted or top-dose-only effect, or another doubt; inactive means no such curve, though single readings can be large; an effect the other way counts as inactive or inconclusive. Potency means the concentration at half of the fitted maximal effect.

Screening CN(C)c1ccc(/C=C/c2ccnc3ccccc23)c(F)c1 returned TGFb inhibitor inconclusive, DT40 TDP1 CPT inconclusive, HepG2 viability -51% and TDP1 cell noCPT 13µM*.
CCOc1ccccc1CNC(=O)c1nn(C)c2c1CS(=O)(=O)c1ccccc1-2 was read as TGFb inhibitor -19%, DT40 TDP1 CPT 18µM*, HT1080 IDH1KD tx -1%, HT1080-NT tox 3%, HepG2 viability -23% and TDP1 cell noCPT inconclusive.
Screening CCOC(=O)C1=C(COC(=O)/C=C/c2ccc(OC)cc2OC)NC(=O)NC1C (centres undefined) returned TGFb inhibitor 4%, DT40 TDP1 CPT inconclusive, HT1080 IDH1KD tx 5%, HT1080-NT tox 5%, HepG2 viability -2% and TDP1 cell noCPT 15µM*.
O=C(CC[C@H]1O[C@@H](n2cnc3c(NC(=O)c4ccccc4)ncnc32)[C@H](O)[C@@H]1O)NCC1CCN(Cc2ccccc2)CC1 was read as TGFb inhibitor -1%, DT40 TDP1 CPT -5%, HT1080 IDH1KD tx 8%, HT1080-NT tox inconclusive, HepG2 viability 1% and TDP1 cell noCPT -5%.
O=C(NN=Cc1ccccc1O)c1cccc([N+](=O)[O-])c1 was read as TGFb inhibitor -15%, DT40 TDP1 CPT 0.82µM*, HT1080 IDH1KD tx 1.2µM*, HT1080-NT tox 0.29µM*, HepG2 viability -28% and TDP1 cell noCPT 0.16µM*.
Screening O=C(N/N=C/c1cc(Br)ccc1O)C(=O)Nc1ccccc1OC(F)(F)C(F)F returned TGFb inhibitor inconclusive, DT40 TDP1 CPT 5µM*, HT1080 IDH1KD tx 0.89µM*, HT1080-NT tox 1.4µM*, HepG2 viability -35% and TDP1 cell noCPT 2.8µM*.
`CC(=O)Nc1ccccc1NC(=O)C/C(C)=N/NC(=O)c1ccc([N+](=O)[O-])c(Cl)c1` gave TGFb inhibitor 14%, DT40 TDP1 CPT -18%, HT1080 IDH1KD tx 18%, HT1080-NT tox 17%, HepG2 viability 7% and TDP1 cell noCPT -8%.
Screening CN(CC(=O)Nc1ccc(S(=O)(=O)N2CCCC2)cc1)Cc1cccc(Cl)c1Cl returned TGFb inhibitor inconclusive, DT40 TDP1 CPT 16µM*, HT1080 IDH1KD tx -21%, HT1080-NT tox -16%, HepG2 viability -22% and TDP1 cell noCPT inconclusive.
Screening CNc1nc(NC#N)nc(SC)n1 returned TGFb inhibitor -3%, DT40 TDP1 CPT 21µM*, HT1080 IDH1KD tx 0%, HT1080-NT tox 0%, HepG2 viability 0% and TDP1 cell noCPT inconclusive.
`Cc1ccccc1CCNC(=O)c1cc2cc(S(=O)(=O)N3CCCCC3)ccc2n1C` gave TGFb inhibitor -13%, DT40 TDP1 CPT 10µM*, HepG2 viability -15% and TDP1 cell noCPT 18µM*.
CCN(C(=O)c1cc2c(s1)-c1ccccc1OC2)c1cc(Cl)ccc1OC was read as TGFb inhibitor 8.9µM*, DT40 TDP1 CPT 21µM*, HepG2 viability -19% and TDP1 cell noCPT 10µM*.
For CC1CCC(NC(=O)c2cc(Cl)nc3ccccc23)CC1 (centres undefined) the results were TGFb inhibitor 28%, DT40 TDP1 CPT 0%, HT1080 IDH1KD tx 8%, HT1080-NT tox 5%, HepG2 viability 9% and TDP1 cell noCPT -24%.
`CCC(=O)Nc1nc(CC(=O)Nc2ccccc2)cs1` gave TGFb inhibitor inconclusive, DT40 TDP1 CPT -13%, HT1080 IDH1KD tx -2%, HT1080-NT tox 1%, HepG2 viability -36% and TDP1 cell noCPT -22%.
`CC(=O)N/C(=C\c1ccccc1)C(=O)OCC(=O)NC(C)C12CC3CC(CC(C3)C1)C2` (centres undefined) gave TGFb inhibitor 10%, DT40 TDP1 CPT 15µM*, HT1080 IDH1KD tx -20%, HT1080-NT tox -5%, HepG2 viability -2% and TDP1 cell noCPT 21µM*.
`COc1cccc(S(=O)(=O)N(C)C[C@@H]2Oc3cc(C#CCN(C)C)ccc3S(=O)(=O)N([C@H](C)CO)C[C@@H]2C)c1` gave TGFb inhibitor 2%, DT40 TDP1 CPT -18%, HT1080 IDH1KD tx -7%, HT1080-NT tox -1%, HepG2 viability -24% and TDP1 cell noCPT inconclusive.
`Cc1ccc([C@@H]2C[C@H]3[C@@H](CN2S(=O)(=O)c2ccc(C)cc2)C(=O)C[C@@H](c2ccc(Cl)cc2)N3S(=O)(=O)c2ccccc2C)cc1` gave TGFb inhibitor 10%, DT40 TDP1 CPT -11%, HT1080 IDH1KD tx 5%, HT1080-NT tox 1%, HepG2 viability -3% and TDP1 cell noCPT -11%.
`CN(C)CCNC(=O)c1ccc2nc([C@@H]3O[C@H](CO)[C@H](O)[C@H](O)[C@H]3O)[nH]c2c1` gave TGFb inhibitor 14%, DT40 TDP1 CPT 13%, HT1080 IDH1KD tx 21%, HT1080-NT tox 13%, HepG2 viability -6% and TDP1 cell noCPT 1%.
Screening Cc1cc(N/N=C/c2ccccc2F)nc(NCc2ccccc2)n1 returned TGFb inhibitor -18%, DT40 TDP1 CPT inconclusive, HT1080 IDH1KD tx -4%, HT1080-NT tox -7%, HepG2 viability -18% and TDP1 cell noCPT 12µM*.
For O=C(NC(=S)Nc1ccc(S(=O)(=O)N2CCCCC2)cc1)c1ccc(Cl)cc1 the results were TGFb inhibitor -10%, DT40 TDP1 CPT 16µM*, HT1080 IDH1KD tx -4%, HT1080-NT tox -11%, HepG2 viability 7% and TDP1 cell noCPT 10µM*.
Screening O=C(O)c1cccc(N/N=C(\N=Nc2ccccc2)c2ccccc2)c1 returned TGFb inhibitor -14%, DT40 TDP1 CPT inconclusive, HT1080 IDH1KD tx inconclusive, HT1080-NT tox inconclusive, HepG2 viability -25% and TDP1 cell noCPT -25%.
`Cc1noc(Cn2c(=O)c3ccccc3n(CC(=O)Nc3ccc(C(C)C)cc3)c2=O)n1` gave TGFb inhibitor inconclusive, DT40 TDP1 CPT inconclusive, HepG2 viability -52% and TDP1 cell noCPT 16µM*.
For Cc1ccc(OCCCCNC2CCCC(C)C2C)c(C)c1 (centres undefined) the results were TGFb inhibitor inconclusive, DT40 TDP1 CPT 8.2µM*, HT1080 IDH1KD tx inconclusive, HT1080-NT tox 21µM*, HepG2 viability -94% and TDP1 cell noCPT 7.3µM*.
`CSc1ncnc2ncn(C)c12` gave TGFb inhibitor 0%, DT40 TDP1 CPT 19%, HT1080 IDH1KD tx 14%, HT1080-NT tox 9%, HepG2 viability -19% and TDP1 cell noCPT 12%.

Screening data deposited in PubChem by National Center for Advancing Translational Sciences (NCATS).
